# Shown is part of a subset that was picked to be rich in the strongest signals.
# Key:
# Experiment in all cases: glycan array binding signal (z-score within array); higher = stronger binding
# Conditions in all cases: glycan notation: IUPAC condensed, linker removed
# [1] = target: Gal(b1-4)GlcNAc(b1-3)Gal(b1-4)GlcNAc(b1-3)Gal(b1-4)GlcNAc(b1-3)Gal(b1-4)GlcNAc(b1-3)Gal(b1-4)GlcNAc(b1-2)Man(a1-3)[Gal(b1-4)GlcNAc(b1-3)Gal(b1-4)GlcNAc(b1-3)Gal(b1-4)GlcNAc(b1-3)Gal(b1-4)GlcNAc(b1-3)Gal(b1-4)GlcNAc(b1-2)Man(a1-6)]Man(b1-4)GlcNAc(b1-4)GlcNAc
# Outline: (§1)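 The binding signal is a Z-score computed within each array and averaged over linkers. Arrays of the same protein sequence at different concentrations or buffers were also averaged together. Data originate from 3228 arrays in the Consortium for Functional Glycomics database, kept only where the protein sequence was available.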
# [2] = target: Gal(b1-4)GlcNAc(b1-3)Gal(b1-4)GlcNAc(b1-3)Gal(b1-4)GlcNAc(b1-3)Gal(b1-4)GlcNAc(b1-3)Gal(b1-4)GlcNAc(b1-2)[Gal(b1-4)GlcNAc(b1-3)Gal(b1-4)GlcNAc(b1-3)Gal(b1-4)GlcNAc(b1-3)Gal(b1-4)GlcNAc(b1-3)Gal(b1-4)GlcNAc(b1-6)]Man(a1-6)[Gal(b1-4)GlcNAc(b1-3)Gal(b1-4)GlcNAc(b1-3)Gal(b1-4)GlcNAc(b1-3)Gal(b1-4)GlcNAc(b1-3)Gal(b1-4)GlcNAc(b1-2)Man(a1-3)]Man(b1-4)GlcNAc(b1-4)[Fuc(a1-6)]GlcNAc
# Outline: as §1
# [3] = target: Gal(b1-4)GlcNAc(b1-3)Gal(b1-4)GlcNAc(b1-3)Gal(b1-4)GlcNAc(b1-3)Gal(b1-4)GlcNAc(b1-3)Gal(b1-4)GlcNAc(b1-3)Gal(b1-4)GlcNAc(b1-2)Man(a1-3)[Gal(b1-4)GlcNAc(b1-3)Gal(b1-4)GlcNAc(b1-3)Gal(b1-4)GlcNAc(b1-3)Gal(b1-4)GlcNAc(b1-3)Gal(b1-4)GlcNAc(b1-3)Gal(b1-4)GlcNAc(b1-2)Man(a1-6)]Man(b1-4)GlcNAc(b1-4)GlcNAc
# Outline: as §1
# [4] = target: Gal(b1-4)GlcNAc(b1-3)[Gal(b1-4)GlcNAc(b1-6)]Gal(b1-4)GlcNAc
# Outline: as §1
# Gal3S(b1-3)GlcNAc = target: Gal3S(b1-3)GlcNAc
# Outline: as §1
# Gal3S4S(b1-4)GlcNAc = target: Gal3S4S(b1-4)GlcNAc
# Outline: as §1
# Gal4S(b1-4)GlcNAc = target: Gal4S(b1-4)GlcNAc
# Outline: as §1
# [5] = target: GalNAc(b1-4)GlcNAc(b1-3)GalNAc(b1-4)GlcNAc
# Outline: as §1
# Glc(b1-4)Glc = target: Glc(b1-4)Glc
# Outline: as §1
# Glc(b1-6)Glc = target: Glc(b1-6)Glc
# Outline: as §1
# [6] = target: GlcNAc(a1-4)Gal(b1-4)GlcNAc(b1-3)Gal(b1-4)GlcNAc
# Outline: as §1
# [7] = target: GlcNAc(a1-6)Gal(b1-4)GlcNAc
# Outline: as §1
# [8] = target: GlcNAc(b1-2)[GlcNAc(b1-4)]Man(a1-3)[GlcNAc(b1-4)][GlcNAc(b1-2)Man(a1-6)]Man(b1-4)GlcNAc(b1-4)GlcNAc
# Outline: as §1
# [9] = target: GlcNAc(b1-3)Gal(b1-4)GlcNAc(b1-3)Gal(b1-4)GlcNAc(b1-3)Gal(b1-4)GlcNAc(b1-2)Man(a1-3)[GlcNAc(b1-3)Gal(b1-4)GlcNAc(b1-3)Gal(b1-4)GlcNAc(b1-3)Gal(b1-4)GlcNAc(b1-2)Man(a1-6)]Man(b1-4)GlcNAc(b1-4)[Fuc(a1-6)]GlcNAc
# Outline: as §1
# GlcNAc(b1-3)GalNAc = target: GlcNAc(b1-3)GalNAc
# Outline: as §1
# [10] = target: GlcNAc(b1-6)Gal(b1-4)GlcNAc
# Outline: as §1
# [11] = target: Neu5Ac(a2-3)Gal(b1-3)GalNAc6S
# Outline: as §1
# [12] = target: Neu5Ac(a2-3)Gal(b1-4)GlcNAc(b1-3)Gal(b1-4)GlcNAc(b1-3)[Neu5Ac(a2-3)Gal(b1-4)GlcNAc(b1-3)Gal(b1-4)GlcNAc(b1-6)]GalNAc
# Outline: as §1
# [13] = target: Neu5Ac(a2-3)Gal(b1-4)[Fuc(a1-3)]GlcNAc(b1-3)Gal
# Outline: as §1
# [14] = target: Neu5Ac(a2-3)Gal(b1-4)[Fuc(a1-3)]GlcNAc(b1-3)Gal(b1-4)[Fuc(a1-3)]GlcNAc(b1-3)Gal(b1-4)[Fuc(a1-3)]GlcNAc
# Outline: as §1
# [15] = target: Neu5Ac(a2-3)Gal(b1-4)[Fuc(a1-3)]GlcNAc(b1-3)GalNAc
# Outline: as §1
# [16] = target: Neu5Ac(a2-3)[GalNAc(b1-4)]Gal(b1-4)Glc
# Outline: as §1
# Neu5Ac(a2-6)Gal = target: Neu5Ac(a2-6)Gal
# Outline: as §1
# Neu5Ac(a2-6)GalNAc = target: Neu5Ac(a2-6)GalNAc
# Outline: as §1
# [17] = target: Neu5Ac(a2-6)GalNAc(b1-4)GlcNAc
# Outline: as §1
# Neu5Ac(b2-6)GalNAc = target: Neu5Ac(b2-6)GalNAc
# Outline: as §1
binder,measurement,setting,value
"ECL (Erythrina cristagalli), Q6YD91 (protein) VETISFSFSEFEPGNNDLTLQGAAIITQSGVLQLTKINQNGMPAWDSTGRTLYTKPVHIWDMTTGTVASFETRFSFSIEQPYTRPLPADGLVFFMGPTKSKPAQGYGYLGVFNNSKQDNSYQTLAVEFDTFSNPWDPPQVPHIGIDVNSIRSIKTQPFQLDNGQVANVVIKYDASSKILLAVLVYPSSGAIYTIAEIVDVKQVLPEWVDVGLSGATGAQRDAAETHDVYSWSFHASLPETND",glycan array binding signal (z-score),[1],3.35
same,glycan array binding signal (z-score),[2],5.32
same,glycan array binding signal (z-score),[3],2.02
same,glycan array binding signal (z-score),[4],3.6
same,glycan array binding signal (z-score),Gal3S(b1-3)GlcNAc,-0.33
same,glycan array binding signal (z-score),Gal3S4S(b1-4)GlcNAc,-0.359
same,glycan array binding signal (z-score),Gal4S(b1-4)GlcNAc,-0.487
same,glycan array binding signal (z-score),[5],3.31
same,glycan array binding signal (z-score),Glc(b1-4)Glc,-0.25
same,glycan array binding signal (z-score),Glc(b1-6)Glc,-0.304
same,glycan array binding signal (z-score),[6],-0.028
same,glycan array binding signal (z-score),[7],-0.358
same,glycan array binding signal (z-score),[8],-0.235
same,glycan array binding signal (z-score),[9],0.001
same,glycan array binding signal (z-score),GlcNAc(b1-3)GalNAc,-0.196
same,glycan array binding signal (z-score),[10],-0.23
same,glycan array binding signal (z-score),[11],-0.378
same,glycan array binding signal (z-score),[12],-0.038
same,glycan array binding signal (z-score),[13],-0.424
same,glycan array binding signal (z-score),[14],-0.241
same,glycan array binding signal (z-score),[15],-0.17
same,glycan array binding signal (z-score),[16],-0.505
same,glycan array binding signal (z-score),Neu5Ac(a2-6)Gal,-0.186
same,glycan array binding signal (z-score),Neu5Ac(a2-6)GalNAc,-0.481
same,glycan array binding signal (z-score),[17],-0.3
same,glycan array binding signal (z-score),Neu5Ac(b2-6)GalNAc,-0.388
